Out of some 340,000 compounds screened, about 1,000 (0.29%) were called active. Cut-off read from the data, not from the text of the source: inconclusive = inhibition above about 29% without an active follow-up result; inactive = below that. Not all results are given here. Measured potencies and affinities stand elsewhere.
Target: Genome polyprotein (Dengue virus type 2 (strain 16681-PDK53)) (UniProt P29991)
Test: flavivirus cap methylation enzyme inhibition – biochemical, confirmation dose response, primary screen (AID 588689)
Conditions: Dengue-2 NS5 methyltransferase capping enzyme assay, at 25 µM, stronger effect = higher value
[1] = measured here: pilot screen replicate inhibition

SMILES	inhibition	inhibition [1] [%]
O=C(Nc1ccccc1N1CCCCC1)c1cc(S(=O)(=O)N2CCOCC2)ccc1Cl	-0.73% (inactive)	
C#CC[N+](C)(C)CC#Cc1ccccc1	-1.48% (inactive)	
O=C1CC(c2ccccc2)CC(O)=C1C=NCc1ccc(Cl)c(Cl)c1 (centres undefined)	3.34% (inactive)	
CC1(C)CC(=O)C(C(N)=NC(=O)c2ccccc2)=C(O)C1	0% (inactive)	
CC(=O)c1c(C)[nH]c(C(=O)OCC(=O)N2CCc3ccccc32)c1C	-4.77% (inactive)	
CCCCc1cc(=O)oc2cc(OCC(=O)N3CCc4ccccc43)ccc12	-4.8% (inactive)	
CCc1ccc(N2C(=O)CC(Cn3nc(C)cc3C)C2=O)cc1 (centres undefined)	-5.48% (inactive)	
CN(C)S(=O)(=O)c1cccc(NC(=O)/C=C/c2ccc(S(=O)(=O)N3CCOCC3)cc2)c1	-0.74% (inactive)	
CC1=NN(c2cccc(C(=O)O)c2)C(=O)/C1=C\C=C\c1ccco1	19.1% (inactive)	
CC1=NN(c2ccc(C(=O)O)cc2)C(=O)/C1=C/c1ccc(-c2ccccc2F)o1	51.9% (inactive)	
COC(=O)c1ccccc1-c1ccc(/C=C2\C(=O)N(c3ccccc3)N=C2c2ccccc2)o1	1.6% (inactive)	
CCOC(=O)c1ccc(N2N=C(C)/C(=C/C=C/c3ccco3)C2=O)cc1	10.2% (inactive)	
O=C(c1ccccc1[N+](=O)[O-])N1CCCC(C(=O)N2CCCCCC2)C1 (centres undefined)	0% (inactive)	
CCc1ccc(NC(=O)c2nc(S(=O)(=O)Cc3ccccc3)ncc2Cl)cc1	-51.9% (inactive)	
CCCSc1nnc(NC(=O)c2nc(SC)ncc2Cl)s1	0% (inactive)	
C=CCSc1nnc(NC(=O)c2nc(SCC)ncc2Cl)s1	-6.43% (inactive)	
O=C(Nc1ccc(F)cc1)c1nc(S(=O)(=O)Cc2ccccc2)ncc1Cl	-51.9% (inactive)	
COc1ccc([N+](=O)[O-])cc1NC(=O)CCN1CCOCC1	-1.96% (inactive)	
COc1ccc(N(CC(=O)N/N=C/c2ccc(-c3ccc([N+](=O)[O-])cc3)o2)S(=O)(=O)c2ccc(C)cc2)cc1Cl	-4.14% (inactive)	
O=C(c1ccc(N2C(=O)c3ccccc3C2=O)cc1)N1CCN(S(=O)(=O)c2ccccc2F)CC1	-0.55% (inactive)	
O=C(CCC(=O)Nc1cccc(Cl)c1)N/N=C/c1cc([N+](=O)[O-])ccc1O	-2.94% (inactive)	
CN1CCCC(OC(=O)c2ccc(C(C)(C)C)cc2)C1 (centres undefined)	-4.27% (inactive)	
CCOC(=O)C1C(=O)CC(C)(O)C(C(=O)OCC)C1c1cccc(OC)c1 (centres undefined)	-3.38% (inactive)	

SMILES	inhibition	inhibition [1] [%]
CCNCc1cc(OCC)c(OCC(=O)NCCc2ccccc2)cc1Cl	-2.77% (inactive)	
CCCn1c(N)c(C(=O)CSc2nc3ncc(Cl)cc3[nH]2)c(=O)[nH]c1=O	-2.94% (inactive)	
Cc1ccc(S(=O)(=O)N2[C@@H](c3cccc(Cl)c3)C(C(=O)O)=CC[C@H]2c2cccc(C)c2)cc1	20.8% (inactive)	
Cc1ccc(S(=O)(=O)N2[C@@H](c3ccccc3)C(C(=O)O)=CC[C@H]2c2cccc(Cl)c2)cc1	-2.4% (inactive)	
Cc1ccc(S(=O)(=O)N2[C@@H](c3ccc(Cl)cc3)C(C(=O)O)=CC[C@H]2c2ccc(C(C)C)cc2)cc1	25.9% (inactive)	
Cc1ccc(S(=O)(=O)N2[C@@H](c3ccc(Cl)cc3)C(C(=O)O)=CC[C@H]2c2cccc(Cl)c2)cc1	22.7% (inactive)	
Cc1ccc(S(=O)(=O)N2[C@@H](c3ccccc3)C(C(=O)O)=CC[C@H]2c2ccc(C(C)C)cc2)cc1	21.6% (inactive)	
Cc1ccc([C@H]2C(C(=O)O)=CC[C@@H](c3cccc(Cl)c3)N2S(=O)(=O)c2ccc(C)cc2)cc1	16.6% (inactive)	2.77
Cc1ccc(S(=O)(=O)N2[C@@H](c3cccc(Cl)c3)C(C(=O)O)=CC[C@H]2c2ccc(Cl)cc2)cc1	20.7% (inactive)	
COc1ccc([C@@H]2CC=C(C(=O)O)[C@H](c3cccc(Cl)c3)N2S(=O)(=O)c2ccc(Cl)cc2)cc1	16% (inactive)	
O=C(NCCCN1CCCC1=O)c1cccc(N2CCCC2=O)c1	-1.47% (inactive)	
CN(C)S(=O)(=O)c1ccc(C(=O)OCC(=O)c2ccc(OC(F)F)cc2OC(F)F)cc1	2.08% (inactive)	
CCCN1CCN(C(=O)c2ccc(CS(=O)c3ccc(F)cc3)o2)CC1 (centres undefined)	-6.18% (inactive)	
O=S(=O)(NCc1cccc(C(F)(F)F)c1)NCc1ccccc1F	-7.25% (inactive)	
CCn1c(SCc2nc3ccccc3c(=O)[nH]2)nnc1-c1ccncc1	3.13% (inactive)	-0.31
CCCCn1c(N)c(N(CCOC)C(=O)CCc2ccc(OC)cc2)c(=O)[nH]c1=O	-2.18% (inactive)	
Cc1ccc(Cc2nc(-c3ccncc3)no2)cc1	-1.78% (inactive)	
CCN(CC)Cc1cc(C(C)=O)ccc1O	-1.36% (inactive)	
CN(C)Cc1cc(O)c(CN(C)C)cc1O	24.7% (inactive)	
Nc1nc(N)c(N=Nc2ccc(C(=O)O)cc2)c(N)n1	0.65% (inactive)	
COc1ccc(N=Nc2ccc(N)nc2N)cc1	1.3% (inactive)	
COc1cc2cc(CCCOC(=O)c3ccc(Br)cc3)oc(=O)c2cc1OC	8.18% (inactive)	
COc1cc(C(CC(=O)Nc2ccc(C)cn2)N2Cc3ccccc3C2=O)cc(OC)c1OC (centres undefined)	-5.88% (inactive)	

SMILES	inhibition	inhibition [1] [%]
Cc1ccc(C(=O)C(C)OC(=O)C2CCN(c3ccc(C(F)(F)F)cn3)CC2)cc1 (centres undefined)	-0.72% (inactive)	
CNC(=O)C1CC(=O)N(CCc2ccc(C)cc2)C1 (centres undefined)	-3.31% (inactive)	
Cc1noc(C(=O)Nc2ccccc2C(F)(F)F)c1Cl	-9.68% (inactive)	
O=C(O)c1ccc(/C=C2\SC(=S)N(NC(=O)c3ccccc3)C2=O)cc1	8.49% (inactive)	
COc1ccc(/C=C2/SC(=S)N(NS(=O)(=O)c3ccccc3)C2=O)cc1	21.2% (inactive)	
COc1ccc(/C=C2/SC(=S)N(n3c(C)ccc3C)C2=O)cc1	-3.19% (inactive)	
O=C(Cc1ccccc1)NN1C(=O)/C(=C/c2ccc(C(=O)O)cc2)SC1=S	27% (inactive)	
Cc1ccc(S(=O)(=O)NN2C(=O)/C(=C\c3ccc(Cl)cc3)SC2=S)cc1	-1.66% (inactive)	
O=C1/C(=C/c2ccc(O)c(O)c2)SC(=S)N1Nc1ccccc1	-21.8% (inactive)	
CC(=O)NN1C(=O)/C(=C\c2ccc(C)cc2)SC1=S	-6.43% (inactive)	
CCN1CCCC(NC(=O)c2cc([N+](=O)[O-])ccc2OC)C1 (centres undefined)	-5.8% (inactive)	
O=C(CSc1ccccc1)N1CCCC(N2CCN(c3ccc(F)cc3)CC2)C1 (centres undefined)	1.77% (inactive)	
Nn1c(Cc2ccccc2F)nnc1SCC(=O)Nc1cccc(S(=O)(=O)NC2=NCCCCC2)c1	-0.76% (inactive)	
COc1ccc(CNS(=O)(=O)NCc2ccc(C)cc2)cc1OC	-10.9% (inactive)	
COCCNC(=O)C1CC2Cn3c(nc4cc5ccccc5cc43)C2N1C (centres undefined)	-1.6% (inactive)	
C=C(C)C(=O)NNc1ccccc1	0% (inactive)	
O=C(Cc1ccc(Cl)cc1)N/N=C/c1ccncc1	-1.47% (inactive)	
Cc1noc(C)c1COc1ccc(C(=O)OCC(=O)Nc2cccc(S(=O)(=O)N3CCOCC3)c2)cc1	0.96% (inactive)	
O=C(O)c1ccccc1/C=N/NC(=O)C1CCCC1	-8.46% (inactive)	
COc1cc(/C=C2/SC(=S)NC2=O)ccc1OS(=O)(=O)c1ccc(C)cc1	9.96% (inactive)	
COc1ccc(/C=C2/SC(=O)N(NS(=O)(=O)c3ccccc3)C2=S)cc1OC	15.7% (inactive)	
COc1cc(/C=C2\SC(=S)N(CC(=O)O)C2=O)ccc1OS(=O)(=O)c1ccc(C)cc1	22.7% (inactive)	
COc1ccc(OC)c(/C=C2\SC(=S)N(NS(=O)(=O)c3ccc(C)cc3)C2=O)c1	40.5% (inactive)	

SMILES	inhibition	inhibition [1] [%]
CCOc1ccc(/C=C2\SC(=S)N(Nc3ccccc3)C2=O)cc1OC	8.01% (inactive)	
CCOc1ccc(/C=N/NS(=O)(=O)c2ccc(C)cc2)cc1OC	-1.16% (inactive)	
O=C1[C@H]2[C@@H](c3ccccc3)N[C@]3(CCCN(Cc4ccc(Cl)cc4)C3=O)[C@H]2C(=O)N1Cc1ccccc1	-4.41% (inactive)	
CC(=O)C1N=NCC1c1ccccc1 (centres undefined)	0.78% (inactive)	
O=C(CSc1ccc(-c2ccc(F)cc2)nn1)NC1CCCCC1	-4.13% (inactive)	
COCc1cc(=O)n2[nH]c(C)cc2n1	-5.47% (inactive)	
CC1CCN(S(=O)(=O)c2ccc3[nH]c(=O)[nH]c3c2)CC1	-10.8% (inactive)	
COc1ccc(C(=O)/C=C/c2ccsc2)cc1CSCC(=O)O	6.74% (inactive)	
COc1ccc(C(=O)/C=C/c2ccc(OCc3ccccc3)cc2)cc1CSCC(=O)O	11.7% (inactive)	
COc1ccc(CCC(=O)OCC(=O)c2ccc[nH]2)cc1OC	1.46% (inactive)	
CSc1nccn1CC(=O)Nc1ccc(F)cc1	-6.45% (inactive)	
CCc1ccccc1NC(=O)NC1CC2CCC(C1)N2Cc1ccco1 (centres undefined)	-3.12% (inactive)	
CCCC(N)CCCCCC(=O)O (centres undefined)	-9.35% (inactive)	
CCCCCCC(=O)O	-2.09% (inactive)	
CCNc1nc(NCC)n2c(SCC(=O)NC34CC5CC(CC(C5)C3)C4)nnc2n1	-8.01% (inactive)	
CCCn1nc([N+](=O)[O-])c(C(C#N)c2nc3ccccc3s2)c(Cl)c1=O (centres undefined)	27.6% (inactive)	
CCCCCn1c(N)c(-c2nc3ccccc3s2)c2c([N+](=O)[O-])nn(CC)c(=O)c21	-4.79% (inactive)	
N#CC(c1ccccn1)c1ncc(C(F)(F)F)cc1Cl (centres undefined)	-2.95% (inactive)	
CCCCn1c(N)c(-c2nc3ccccc3o2)c2c([N+](=O)[O-])nn(CC)c(=O)c21	-0.74% (inactive)	
Cc1nc([N+](=O)[O-])c(Sc2nc3ccccc3n2C)n1Cc1ccccc1	11.5% (inactive)	
CCCCn1c(N)c(-c2nc3ccccc3s2)c2c([N+](=O)[O-])nn(CC)c(=O)c21	-3.23% (inactive)	
Cn1c(C(C#N)C(=O)c2sc3ccccc3c2Cl)nc2ccccc21 (centres undefined)	-3.45% (inactive)	
O=[N+]([O-])c1ccc(CC(Cl)c2ccccn2)cc1 (centres undefined)	0.78% (inactive)	
